The whole screen tested about 290,000 compounds, of which about 160 (0.055%) were called active. Cut-off read from the data, not from the text of the source: active = inhibition above about 50%; inactive = the rest. What follows is part of a selection rich in actives, with near analogues and random picks from the rest.

As usually defined, the inhibition is the relative decrease from the control value, in per cent.

Sequence of Tyrosine-protein phosphatase non-receptor type 22 (Homo sapiens) (Q9Y2R2 whole entry, looked up): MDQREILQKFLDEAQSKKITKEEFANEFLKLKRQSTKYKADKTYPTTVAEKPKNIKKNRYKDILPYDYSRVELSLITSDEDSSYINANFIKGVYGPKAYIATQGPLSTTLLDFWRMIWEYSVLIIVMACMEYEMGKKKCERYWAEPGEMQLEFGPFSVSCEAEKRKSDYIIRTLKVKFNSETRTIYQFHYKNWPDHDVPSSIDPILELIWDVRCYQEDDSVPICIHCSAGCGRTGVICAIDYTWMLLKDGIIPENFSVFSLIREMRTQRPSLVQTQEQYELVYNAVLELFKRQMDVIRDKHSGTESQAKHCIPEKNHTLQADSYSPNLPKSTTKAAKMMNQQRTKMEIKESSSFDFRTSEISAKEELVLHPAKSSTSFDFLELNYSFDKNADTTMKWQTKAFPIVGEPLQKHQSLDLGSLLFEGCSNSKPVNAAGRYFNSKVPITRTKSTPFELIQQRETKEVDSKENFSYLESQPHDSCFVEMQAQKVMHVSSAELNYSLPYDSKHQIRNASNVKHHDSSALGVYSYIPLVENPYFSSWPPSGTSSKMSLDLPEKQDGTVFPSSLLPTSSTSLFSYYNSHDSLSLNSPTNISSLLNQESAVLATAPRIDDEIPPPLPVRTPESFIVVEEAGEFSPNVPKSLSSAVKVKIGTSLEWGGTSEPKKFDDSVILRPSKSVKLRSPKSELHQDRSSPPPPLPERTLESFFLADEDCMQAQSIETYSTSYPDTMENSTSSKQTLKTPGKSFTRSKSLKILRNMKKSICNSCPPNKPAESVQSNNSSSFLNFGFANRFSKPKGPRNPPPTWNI

The experiment addresses Tyrosine-protein phosphatase non-receptor type 22 (Homo sapiens) (UniProt Q9Y2R2). In words: PTPN22 lymphoid phosphatase activity blockers – biochemical, fluorescence intensity, uHTS (AID 1779).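 Note: plate controls were vehicle with enzyme for no effect and no enzyme for full effect.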 The conditions noted are these: recombinant LYP phosphatase, at 11.5 µM, active compounds read high.
With `Cc1cc(C)n(C(C)CNS(=O)(=O)c2ccccc2)n1` (stereo unspecified), the inhibition is -6.8% (inactive).
Then `COc1ccccc1OCC(=O)OCC(=O)Nc1ncc(Cl)cc1Cl`, with -9.7% (inactive).
Then `Cc1ccc(OCC(O)CNS(=O)(=O)c2ccccc2C(=O)O)cc1` (stereo unspecified), with -4.9% (inactive).
On to `COC(=O)c1ccc(CSc2nc(-c3ccccc3)cs2)o1`, for which the inhibition was -2.6% (inactive).
On to `COc1ccc(OC(C)C(=O)N2CCC(C)CC2)cc1` (stereo unspecified), for which the inhibition is -5.6% (inactive).
`O=C(COc1ccc(/C=N/NC(=O)c2ccc(O)cc2)cc1)Nc1cccc([N+](=O)[O-])c1`: the inhibition is 56.7% (active).
As to `O=C(OC1CCOC1=O)c1cccc(S(=O)(=O)N2CCc3ccccc3C2)c1` (stereo unspecified), the inhibition was -8.2% (inactive).
Then `CCOc1ccccc1/C=N/OCC(=O)NCc1ccc(F)cc1`, with -5.5% (inactive); and `O=C(Cc1cccs1)N1CCN(c2ccc([N+](=O)[O-])cc2)CC1`, with 70% (active); and `CCN(CC)C(=O)c1sc(NC(=O)Cc2ccccc2)c(C#N)c1C`, with -7.8% (inactive).
Then `COCCNC(=O)c1ccc2c(Cl)c3c(nc2c1)CCC3`, with -7.1% (inactive).
On to `S=C(NCc1ccc(Cl)cc1Cl)NC1CCCCC1`, for which the inhibition was 68.1% (active).
Then `COC(=O)c1[nH]c2ccccc2c1NC(=O)c1ccccc1F`, with -5.7% (inactive); and `CCC1CCCCN1CCCNC(=O)c1ccc(CS(=O)(=O)Cc2ccc(Cl)cc2)o1` (stereo unspecified), with -7.2% (inactive).
Then `O=C(O)c1ccc(-n2cccc2/C=C2/NC(=O)N(c3cccc(Cl)c3)C2=O)cc1`, with 6.2% (inactive).
`C=C(C)Cn1c(SCC(=O)O)nc2c1c(=O)[nH]c(=O)n2C`: the inhibition was -3.9% (inactive).
Then `CCOc1ccccc1NC(=O)CSc1nnc(Cc2cccn2C)n1-c1ccc(F)cc1`, with 64.9% (active); and `O=C(NCc1ccc(F)cc1)c1c2c(nc3ccccc13)CCC2`, with 3.5% (inactive).
Then `COC(=O)CCCC1=CC2=C(c3ccccc3)C(=O)C(C)(OC(=O)C3CCCC3)C(=O)C2=CN1CC1CC1` (stereo unspecified), with -6.7% (inactive); and `N#CCN(CC#N)C(=O)C1c2ccccc2Oc2ccccc21`, with -3.9% (inactive); and `CC(C)(C)S(=O)(=O)c1cnc(N2CCCCC2)nc1N`, with -1.3% (inactive).
Turning to `COC(=O)c1ccc2c(c1)NC(=O)C(N1CCCCC1)S2` (stereo unspecified), the inhibition was 1% (inactive).
Then `CC(=O)OCC(=O)[C@@]1(O)CC[C@H]2[C@@H]3CCC4=CC(=O)C=C[C@]4(C)[C@H]3C(=O)C[C@@]21C`, with -4.3% (inactive).
Then `CCCC[N+](C)(C)CCC(=O)NC(C)(C)CS(=O)(=O)[O-]`, with -4.3% (inactive); and `COc1ccc(C2C(C#N)=C(N)Oc3cc(C)n(CCN4CCOCC4)c(=O)c32)cc1OC` (stereo unspecified), with -4.7% (inactive); and `COc1cccc2c1NC(C(=O)O)C1CC=CC21` (stereo unspecified), with 1.7% (inactive).
Take `COc1cc(/C=N\NC(=O)c2ccc(-c3ccccc3)cc2)ccc1OCC(N)=O`: the inhibition is 3.2% (inactive).
`COc1ccc(OCC(=O)N/N=C/c2ccc(OC)c(OC)c2C(=O)O)cc1`: the inhibition is 53.1% (active).
Then `Cn1c(N)c(C(=O)COC(=O)CCc2ccccc2)c(=O)n(C)c1=O`, with -4.8% (inactive); and `CC(C)CC1=NN(C(=O)c2ccco2)C(O)(C(F)(F)F)C1` (stereo unspecified), with -6.1% (inactive).
Regarding `COc1ccc(C(=O)NCCNC(C)=O)cc1S(=O)(=O)NCc1ccc(Cl)cc1`, the inhibition was -8.9% (inactive).
With `CS(=O)(=O)N(CC(=O)N1CCN(c2cccc(Cl)c2)CC1)c1cccc(F)c1`, the inhibition is 4.5% (inactive).
With `CCOC(=O)c1c(-c2ccc(-c3ccccc3)cc2)csc1NC(=O)C1C2CCC(O2)C1C(=O)O` (stereo unspecified), the inhibition is 20.8% (inactive).
On to `c1ccn(-c2ccc(-c3ccn[nH]3)cc2)c1`, for which the inhibition was -5.9% (inactive).
Then `O=C(O)C1CCCCC1C(=O)Nc1ccc(F)c(F)c1` (stereo unspecified), with 51.4% (active).
Then `CCN(CCO)Cc1csc2ccc(Br)cc12`, with -8.6% (inactive).
With `Cc1ccc(-n2ccc(=O)c(C(=O)Nc3ccc(S(=O)(=O)Nc4onc(C)c4C)cc3)n2)cc1`, the inhibition is 2.8% (inactive).
Then `C=CCNc1nc(C(F)(F)F)nc2c1nnn2Cc1ccccc1Cl`, with -2.4% (inactive); and `Cn1nc(-c2ccccn2)nc2c(=O)n(C)c(=O)nc1-2`, with 73.5% (active); and `OC(COC(c1ccccc1)c1ccccc1)CN1CCOCC1` (stereo unspecified), with 1.2% (inactive).
Then `COCC(=O)N(Cc1cc2ccc(C)cc2[nH]c1=O)c1cccc(C)c1`, with -1% (inactive); and `COc1ccc(C(=O)Nc2ccc(Cl)cn2)cc1Cl`, with 0.7% (inactive); and `CSc1nc(-c2ccc(Cl)cc2)nn1C(=O)c1ccco1`, with 77.2% (active).
Then `COc1ccc(-c2nc(SC)n(C(=O)c3ccco3)n2)cc1`, with -4.5% (inactive).
With `CC(=O)Nc1ccc(NC(=O)C2C3C=CC(C3)C2C(=O)O)cc1` (stereo unspecified), the inhibition was -6.4% (inactive).
Then `Cc1cc2oc(=O)cc(CN(C)Cc3ccccc3F)c2cc1Cl`, with -0.7% (inactive); and `CCCOc1ccc(/C=N/NC(=O)CSc2ccccn2)cc1OC`, with 0.2% (inactive); and `COC(=O)C(C)n1cnc2c(nnn2-c2ccc(C)cc2)c1=O` (stereo unspecified), with -13% (inactive).
Regarding `CCCc1nc2c(=O)n(C)c(=O)nc-2n(C)n1`, the inhibition is 79% (active).
Then `CCOC(=O)c1c(-c2cccc3ccccc23)csc1NC(=O)C1C2CCC(O2)C1C(=O)O` (stereo unspecified), with 4.2% (inactive).
Then `CCn1c(N)nc2c1c(=O)n(C)c(=O)n2C`, with 0.4% (inactive).
For the compound `Cc1cc(NC(=O)c2cc(-c3ccc(C)s3)nc3ccccc23)no1`, the inhibition was -4.3% (inactive).
For `O=[N+]([O-])c1cc(Cl)cc(/C=N/n2cnnc2)c1O`, the inhibition is 3.8% (inactive).
Then `CCN(CCO)Cc1csc2ccc(C(C)(C)C)cc12`, with 52.5% (active); and `O=C(COC(=O)COc1ccc(Cl)cc1)Nc1ccc(F)c([N+](=O)[O-])c1`, with 2.2% (inactive).
Then `Cc1cccc(NC(=O)Nc2cccc(C)n2)n1`, with -5.9% (inactive); and `C#CCOc1ccc(/C=N/NC(=O)c2cccnc2)cc1OCC`, with 1.2% (inactive).
Then `CCCc1cc(C(=O)NC2CCCN(Cc3ccccc3F)C2)no1` (stereo unspecified), with -1.5% (inactive).
In the case of `CCCOc1ccc(CN2CCOCC2)cc1OC`, the inhibition is -8% (inactive).
Then `C=CCSc1nc2sc(-c3ccccc3)cc2c(=O)n1N`, with -7.2% (inactive).
Then `O=[N+]([O-])c1cc(Br)cc(/C=N/n2cnnc2)c1O`, with 76.8% (active).
For `COc1ccc(Cl)cc1NC(=S)N1CCCC1`, the inhibition was -2% (inactive).
Turning to `O=C(NNC(=O)c1cccc(Br)c1)C(=O)N1CCCCC1`, the inhibition was 60% (active).
Take `CCC1CCCCN1CCCNC(=O)c1ccc(CS(=O)(=O)c2ccccc2C)o1` (stereo unspecified): the inhibition is -13.2% (inactive).
`O=C(NC1CCCCCC1)C(=O)NC1CCCC1`: the inhibition is -2.9% (inactive).
Consider `CCn1cc(CNC(=O)c2cccc([N+](=O)[O-])c2)cn1`, for which the inhibition is -11.2% (inactive).
Then `Nc1ccc2nc3c(=O)n(C4CCCCC4)c(=O)[nH]c3nc2c1`, with 4.7% (inactive); and `CC(=O)Nc1ccc(NC(=O)CSc2ccc(C)cc2)cc1`, with -2.7% (inactive).
In the case of `O=C(COC(=O)c1cc(-c2cccs2)nn1-c1ccccc1)Nc1ccc(F)c([N+](=O)[O-])c1`, the inhibition was -7.7% (inactive).
Then `COc1ccc(-c2cc(C(=O)NCCc3ccc(S(N)(=O)=O)cc3)c3ccccc3n2)cc1`, with -2.5% (inactive).
As to `CCOC(=O)c1cnc2c(Cl)cccc2c1NCCN1CCOCC1`, the inhibition is -9.2% (inactive).
Then `CCN(CCCNC(=O)C1CCN(S(=O)(=O)c2cccc3nonc23)CC1)Cc1ccccc1`, with -4.7% (inactive); and `O=C(NC(=S)Nc1ccc(CN2CCOCC2)cc1)c1ccc(-c2ccc(Br)cc2)o1`, with -14.4% (inactive); and `CCOC(=O)NC(=O)C(=CNc1ccc(C)cc1)C(=O)NC(=O)OCC`, with 57.4% (active).
`CC(=O)N1CCN(c2ccc(NC(=O)c3ccc(OCc4ccccc4)cc3)cc2)CC1`: the inhibition is -3.8% (inactive).
Then `Cc1ccc(-c2csc(=S)[nH]2)cc1`, with -4% (inactive); and `Cc1noc(C)c1COC(=O)c1ccc(S(=O)(=O)N2CCCCC2)cc1`, with -3.8% (inactive); and `Cc1cccc(OCC(=O)Nc2nnn(C)n2)c1C`, with -6.4% (inactive).
Consider `Cc1nn(Cc2cccc(C(=O)NC34CC5CC(CC(C5)C3)C4)c2)c(C)c1Br`, for which the inhibition was 94.4% (active).
Then `NC(=O)c1nn(-c2ccccc2)nc1NC(=O)CSc1nnnn1-c1ccc(Cl)cc1`, with 5.7% (inactive); and `COc1ccc([N+](=O)[O-])cc1NC(=S)NC(NC(=O)C(c1ccccc1)c1ccccc1)C(Cl)(Cl)Cl` (stereo unspecified), with 8% (inactive).
Then `CCCCc1nc(S(=O)(=O)c2ccc(Cl)cc2)c(N2CCOCC2)o1`, with -7.7% (inactive).
For `COc1ccc(C(CC(=O)N2CCCCC2)c2c(OC)cc(OC)c3ccc(=O)oc23)cc1` (stereo unspecified), the inhibition was -2.3% (inactive).
For the compound `COc1cc(/C=C2\SC(=O)N(c3ccc(Cl)cc3)C2=O)cc([N+](=O)[O-])c1O`, the inhibition is 91.6% (active).
Then `O=C(N/N=C/c1ccccn1)c1ccccc1`, with 2.8% (inactive).
Take `CC(C)Cc1nc(S(=O)(=O)c2ccc(Cl)cc2)c(N2CCOCC2)o1`: the inhibition was 81.8% (active).
Then `c1ccc2c(CN3CCOCC3)csc2c1`, with -4.5% (inactive); and `CC(=Nc1ccccc1)c1sc2ccccc2c1O`, with 2% (inactive); and `CCCN1C(=O)C(O)(CC(=O)c2ccc3c(c2)OCCO3)c2ccccc21` (stereo unspecified), with 3.1% (inactive).
Then `CC1Sc2ccc(S(=O)(=O)CCC(=O)NC3CCCC(C)C3C)cc2NC1=O` (stereo unspecified), with -6.7% (inactive); and `CC/C(=N\O)c1c(O)c2c(n(-c3ccccc3)c1=O)CCCC2`, with 3.9% (inactive); and `CCC(C)n1c(C)nc2c(c1=O)c1nc3ccccc3nc1n2CCC1=CCCCC1` (stereo unspecified), with 7.5% (inactive).
Then `Cn1cc(Cl)c(C(=O)Nc2cnn(Cc3ccc(F)cc3)c2)n1`, with -1.2% (inactive).
Turning to `Cc1ccccc1OCC(=O)N/N=C/c1ccco1`, the inhibition was -3.4% (inactive).
For the compound `Cc1ccc(S(=O)(=O)NC(=O)Nc2nnc(C3CC3)s2)cc1`, the inhibition is -9.1% (inactive).
Then `Cn1c(SCC(=O)N2CCN(c3ccccc3)CC2)nnc1-c1cc2ccccc2o1`, with 79.7% (active).
